The results in this text go back to article PMC7862700, “An all-to-all approach to the identification of sequence-specific readers for epigenetic DNA modifications on cytosine”.

Common to all, as to experiment: DAPPL (digital affinity profiling via proximity ligation, sequencing); 10 mM Tris-HCl pH 7.5, 50 mM NaCl, 1 mM DTT, 4% glycerol, room temperature, 30 min; GST-TFs on glutathione beads, 16-mer random dsDNA library, 0.1% formaldehyde crosslink after washing; high values mean tight binding
One test has as its target T1, FLI1 (Homo sapiens, UniProt Q01543 1-452).
T1 sequence: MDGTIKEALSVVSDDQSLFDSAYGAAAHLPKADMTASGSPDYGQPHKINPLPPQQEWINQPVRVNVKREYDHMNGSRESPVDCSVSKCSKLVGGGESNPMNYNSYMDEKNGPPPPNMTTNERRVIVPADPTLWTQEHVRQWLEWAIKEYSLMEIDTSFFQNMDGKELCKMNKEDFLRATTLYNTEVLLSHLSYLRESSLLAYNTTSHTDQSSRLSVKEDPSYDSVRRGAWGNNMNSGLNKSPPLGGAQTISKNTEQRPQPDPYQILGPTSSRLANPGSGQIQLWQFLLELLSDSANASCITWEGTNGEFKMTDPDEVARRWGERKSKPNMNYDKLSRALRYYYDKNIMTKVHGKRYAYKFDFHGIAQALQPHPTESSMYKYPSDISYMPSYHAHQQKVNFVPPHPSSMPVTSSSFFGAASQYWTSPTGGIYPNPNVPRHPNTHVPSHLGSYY
Conditions: protein: recombinant; tags: N-terminal GST; dsDNA, one strand shown. In short, it runs like this:
(§1)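 The binding signal reported is, for every hexamer, its read frequency for a factor over its read frequency for the tag-only sample. Reads came from pools of yeast-expressed, GST-fused human transcription factors on glutathione beads, barcoded with DNA and mixed with that sample, which were incubated with 200 nmole of a random double-stranded 16-mer DNA library in Tris/NaCl/DTT/glycerol buffer at room temperature for 30 min. After washing, the pools were crosslinked with 0.1% formaldehyde, proximity-ligated with BsaI/T4 ligase for 1 h at 37 °C, PCR-amplified and sequenced on an Illumina NextSeq500.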

The target in a further test is T2, ELK1 (Homo sapiens, UniProt P19419 1-428).
T2 sequence: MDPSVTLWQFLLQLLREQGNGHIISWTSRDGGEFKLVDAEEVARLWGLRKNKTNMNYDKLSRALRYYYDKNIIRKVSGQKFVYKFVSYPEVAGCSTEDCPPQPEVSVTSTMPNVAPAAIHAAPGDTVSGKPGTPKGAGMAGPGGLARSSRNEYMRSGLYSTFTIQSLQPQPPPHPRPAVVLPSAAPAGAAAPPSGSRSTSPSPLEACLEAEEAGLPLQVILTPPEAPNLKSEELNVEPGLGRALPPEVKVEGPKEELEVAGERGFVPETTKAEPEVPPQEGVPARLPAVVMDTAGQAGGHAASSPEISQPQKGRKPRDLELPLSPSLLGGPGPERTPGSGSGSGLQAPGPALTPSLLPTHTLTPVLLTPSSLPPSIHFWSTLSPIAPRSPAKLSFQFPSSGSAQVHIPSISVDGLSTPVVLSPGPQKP
To be noted: protein: recombinant; tags: N-terminal GST; dsDNA, one strand shown. The method in brief: as §1

A further test addresses T3, GABPA (Homo sapiens, UniProt Q06546 1-454).
T3 sequence: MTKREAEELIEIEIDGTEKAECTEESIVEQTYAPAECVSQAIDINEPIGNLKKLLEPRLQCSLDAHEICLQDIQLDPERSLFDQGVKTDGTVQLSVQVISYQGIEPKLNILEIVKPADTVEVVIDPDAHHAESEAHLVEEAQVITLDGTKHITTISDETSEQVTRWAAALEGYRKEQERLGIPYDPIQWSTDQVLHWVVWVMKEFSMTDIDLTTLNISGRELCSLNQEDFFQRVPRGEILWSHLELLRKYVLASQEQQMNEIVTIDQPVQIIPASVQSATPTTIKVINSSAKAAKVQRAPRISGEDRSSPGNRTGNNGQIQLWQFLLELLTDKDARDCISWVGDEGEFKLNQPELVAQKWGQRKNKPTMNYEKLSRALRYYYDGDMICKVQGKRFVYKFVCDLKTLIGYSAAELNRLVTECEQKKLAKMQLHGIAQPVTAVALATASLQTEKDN
Conditions: protein: recombinant; tags: N-terminal GST; dsDNA, one strand shown. In short, it runs like this:
as §1

In another test the target is T4, ERG (Homo sapiens, UniProt P11308 1-479).
T4 sequence: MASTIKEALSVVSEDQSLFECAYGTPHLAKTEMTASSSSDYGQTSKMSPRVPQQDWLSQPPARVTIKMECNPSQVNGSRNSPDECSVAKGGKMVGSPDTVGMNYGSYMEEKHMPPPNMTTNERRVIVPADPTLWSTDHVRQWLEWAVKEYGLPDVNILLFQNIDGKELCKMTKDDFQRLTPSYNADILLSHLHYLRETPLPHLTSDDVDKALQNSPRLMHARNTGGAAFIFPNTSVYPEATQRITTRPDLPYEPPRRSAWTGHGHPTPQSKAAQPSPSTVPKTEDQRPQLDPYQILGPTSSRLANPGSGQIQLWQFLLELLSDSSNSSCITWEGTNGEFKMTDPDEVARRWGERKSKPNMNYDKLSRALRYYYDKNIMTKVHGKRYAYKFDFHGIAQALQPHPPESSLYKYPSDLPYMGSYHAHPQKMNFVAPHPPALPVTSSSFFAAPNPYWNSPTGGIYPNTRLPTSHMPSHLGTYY
Conditions: protein: recombinant; tags: N-terminal GST; dsDNA, one strand shown. The method in brief:
as §1

The next test deals with ELF1 (Homo sapiens, UniProt P32519 1-619). Conditions: protein: recombinant; tags: N-terminal GST; dsDNA, one strand shown. The method in brief: as §1
The target in another test is T5, EHF (Homo sapiens, UniProt Q9NZC4 1-300).
T5 sequence: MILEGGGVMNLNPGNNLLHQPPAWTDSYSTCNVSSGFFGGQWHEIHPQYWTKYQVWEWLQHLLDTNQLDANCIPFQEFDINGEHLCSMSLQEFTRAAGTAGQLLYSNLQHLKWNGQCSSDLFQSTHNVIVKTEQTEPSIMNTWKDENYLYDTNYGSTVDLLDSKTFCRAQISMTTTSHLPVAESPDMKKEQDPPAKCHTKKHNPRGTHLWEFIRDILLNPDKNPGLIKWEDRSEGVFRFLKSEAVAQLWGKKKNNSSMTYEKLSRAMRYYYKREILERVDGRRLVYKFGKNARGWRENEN
Conditions: protein: recombinant; tags: N-terminal GST; dsDNA, one strand shown. In short, it runs like this:
as §1

The target in another test is SPI1 (Homo sapiens, UniProt P17947 1-270). Conditions: protein: recombinant; tags: N-terminal GST; dsDNA, one strand shown. In short, it runs like this:
as §1

In the next test the target is SPIB (Homo sapiens, UniProt Q01892 1-262). Conditions: protein: recombinant; tags: N-terminal GST; dsDNA, one strand shown. The method in brief: as §1
Another test deals with T6, ELK3 (Homo sapiens, UniProt P41970 1-407).
T6 sequence: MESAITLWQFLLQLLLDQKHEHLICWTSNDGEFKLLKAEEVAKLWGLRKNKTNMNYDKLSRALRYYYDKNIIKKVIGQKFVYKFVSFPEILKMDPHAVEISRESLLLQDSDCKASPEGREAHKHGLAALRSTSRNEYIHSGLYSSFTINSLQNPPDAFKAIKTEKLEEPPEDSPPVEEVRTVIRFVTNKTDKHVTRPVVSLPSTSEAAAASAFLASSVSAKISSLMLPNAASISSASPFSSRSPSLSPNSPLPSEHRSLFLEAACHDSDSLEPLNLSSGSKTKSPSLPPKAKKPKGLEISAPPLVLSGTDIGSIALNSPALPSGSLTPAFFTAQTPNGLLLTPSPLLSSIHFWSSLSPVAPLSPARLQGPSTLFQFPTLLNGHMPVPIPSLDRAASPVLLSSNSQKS
Conditions: protein: recombinant; tags: N-terminal GST; dsDNA, one strand shown. The method in brief: as §1

A further test has as its target T7, FEV (Homo sapiens, UniProt Q99581 1-238).
T7 sequence: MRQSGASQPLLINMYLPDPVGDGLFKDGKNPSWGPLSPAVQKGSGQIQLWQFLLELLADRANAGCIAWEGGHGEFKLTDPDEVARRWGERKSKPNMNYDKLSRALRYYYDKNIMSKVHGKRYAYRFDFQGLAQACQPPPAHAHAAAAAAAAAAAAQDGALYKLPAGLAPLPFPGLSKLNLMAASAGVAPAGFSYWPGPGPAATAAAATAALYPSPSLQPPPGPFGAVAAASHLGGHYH
Conditions: protein: recombinant; tags: N-terminal GST; dsDNA, one strand shown. The method in brief: as §1

In a further test the target is ETV5 (Homo sapiens, UniProt P41161 1-510). To be noted: protein: recombinant; tags: N-terminal GST; dsDNA, one strand shown. In short, it runs like this: as §1
A further test deals with HSF1 (Homo sapiens, UniProt Q00613 1-529). To be noted: protein: recombinant; tags: N-terminal GST; chain copies: 3; dsDNA, one strand shown. The method in brief: as §1
The next test has as its target T8, SPIC (Homo sapiens, UniProt Q8N5J4 1-248).
T8 sequence: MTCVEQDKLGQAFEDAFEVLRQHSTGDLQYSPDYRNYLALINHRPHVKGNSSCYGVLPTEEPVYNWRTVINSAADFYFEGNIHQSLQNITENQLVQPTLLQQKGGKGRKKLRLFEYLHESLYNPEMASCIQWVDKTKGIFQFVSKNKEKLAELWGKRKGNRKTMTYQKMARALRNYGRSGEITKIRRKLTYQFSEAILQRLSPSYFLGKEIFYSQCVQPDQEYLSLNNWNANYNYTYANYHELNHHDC
Conditions: protein: recombinant; tags: N-terminal GST; dsDNA, one strand shown. In short, it runs like this: as §1

The target of another test is ELF4 (Homo sapiens, UniProt Q99607 1-663). Conditions: protein: recombinant; tags: N-terminal GST; dsDNA, one strand shown. The method in brief: as §1
The target in the next test is T9, ELK4 (Homo sapiens, UniProt P28324-2 1-405).
T9 sequence: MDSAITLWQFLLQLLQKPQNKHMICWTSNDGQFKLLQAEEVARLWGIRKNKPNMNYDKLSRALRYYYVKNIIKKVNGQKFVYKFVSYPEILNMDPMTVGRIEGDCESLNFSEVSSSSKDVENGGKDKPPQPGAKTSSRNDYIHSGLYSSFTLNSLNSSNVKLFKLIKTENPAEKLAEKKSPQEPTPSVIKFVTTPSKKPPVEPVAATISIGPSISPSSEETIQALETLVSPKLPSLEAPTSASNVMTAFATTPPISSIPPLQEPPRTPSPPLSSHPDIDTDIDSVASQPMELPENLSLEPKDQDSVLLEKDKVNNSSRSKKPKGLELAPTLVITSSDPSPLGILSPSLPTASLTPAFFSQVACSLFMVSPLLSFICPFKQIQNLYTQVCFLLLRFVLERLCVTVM
To be noted: protein: recombinant; tags: N-terminal GST; dsDNA, one strand shown. In short, it runs like this:
as §1

The next test addresses T10, ELF3 (Homo sapiens, UniProt P78545 1-371).
T10 sequence: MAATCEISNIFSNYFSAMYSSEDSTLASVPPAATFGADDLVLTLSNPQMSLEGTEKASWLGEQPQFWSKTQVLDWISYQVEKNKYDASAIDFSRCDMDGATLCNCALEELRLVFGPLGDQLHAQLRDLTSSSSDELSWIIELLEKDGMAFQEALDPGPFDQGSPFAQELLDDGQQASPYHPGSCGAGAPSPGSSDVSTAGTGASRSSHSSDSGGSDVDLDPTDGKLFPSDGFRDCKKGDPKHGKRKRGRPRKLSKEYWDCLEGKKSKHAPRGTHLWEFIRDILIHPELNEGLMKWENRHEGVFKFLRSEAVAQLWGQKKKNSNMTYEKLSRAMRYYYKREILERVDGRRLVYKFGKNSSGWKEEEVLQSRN
To be noted: protein: recombinant; tags: N-terminal GST; dsDNA, one strand shown. The method in brief: as §1

Another test deals with CRX (Homo sapiens, UniProt O43186 1-299). To be noted: protein: recombinant; tags: N-terminal GST; dsDNA, one strand shown. In short, it runs like this: as §1
Another test concerns the target ETV1 (Homo sapiens, UniProt P50549 1-477). To be noted: protein: recombinant; tags: N-terminal GST; dsDNA, one strand shown. The method in brief: as §1

Sequence of HSF1 (Q00613 whole entry): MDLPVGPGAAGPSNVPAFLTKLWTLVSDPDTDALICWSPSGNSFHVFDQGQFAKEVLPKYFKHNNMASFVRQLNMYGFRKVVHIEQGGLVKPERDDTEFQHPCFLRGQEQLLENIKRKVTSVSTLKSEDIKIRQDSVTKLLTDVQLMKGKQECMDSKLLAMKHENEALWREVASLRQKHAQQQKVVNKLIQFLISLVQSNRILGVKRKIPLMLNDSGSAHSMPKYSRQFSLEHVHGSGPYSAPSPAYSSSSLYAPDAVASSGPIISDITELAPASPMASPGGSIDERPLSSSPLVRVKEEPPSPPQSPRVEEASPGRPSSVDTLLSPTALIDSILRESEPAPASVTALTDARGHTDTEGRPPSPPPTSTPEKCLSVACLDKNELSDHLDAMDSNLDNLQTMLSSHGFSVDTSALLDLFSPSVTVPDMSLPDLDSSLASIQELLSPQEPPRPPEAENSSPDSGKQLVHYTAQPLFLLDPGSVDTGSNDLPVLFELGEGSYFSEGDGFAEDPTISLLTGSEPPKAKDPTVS
Sequence of ETV5 (P41161 whole entry): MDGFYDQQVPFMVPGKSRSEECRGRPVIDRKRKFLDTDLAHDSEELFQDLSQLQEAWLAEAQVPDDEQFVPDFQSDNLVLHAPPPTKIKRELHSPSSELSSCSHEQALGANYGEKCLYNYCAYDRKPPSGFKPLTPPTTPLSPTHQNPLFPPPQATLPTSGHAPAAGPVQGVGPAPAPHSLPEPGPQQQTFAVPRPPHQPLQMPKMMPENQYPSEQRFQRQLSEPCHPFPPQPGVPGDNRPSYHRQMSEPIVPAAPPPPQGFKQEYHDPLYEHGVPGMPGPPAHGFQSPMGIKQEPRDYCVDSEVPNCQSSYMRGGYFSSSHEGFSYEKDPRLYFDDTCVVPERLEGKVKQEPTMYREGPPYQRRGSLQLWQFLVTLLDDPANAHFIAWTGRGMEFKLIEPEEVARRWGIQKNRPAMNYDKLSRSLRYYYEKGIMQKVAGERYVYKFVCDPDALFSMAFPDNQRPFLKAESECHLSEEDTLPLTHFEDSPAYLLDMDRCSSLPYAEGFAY
Sequence of ELF1 (P32519 whole entry): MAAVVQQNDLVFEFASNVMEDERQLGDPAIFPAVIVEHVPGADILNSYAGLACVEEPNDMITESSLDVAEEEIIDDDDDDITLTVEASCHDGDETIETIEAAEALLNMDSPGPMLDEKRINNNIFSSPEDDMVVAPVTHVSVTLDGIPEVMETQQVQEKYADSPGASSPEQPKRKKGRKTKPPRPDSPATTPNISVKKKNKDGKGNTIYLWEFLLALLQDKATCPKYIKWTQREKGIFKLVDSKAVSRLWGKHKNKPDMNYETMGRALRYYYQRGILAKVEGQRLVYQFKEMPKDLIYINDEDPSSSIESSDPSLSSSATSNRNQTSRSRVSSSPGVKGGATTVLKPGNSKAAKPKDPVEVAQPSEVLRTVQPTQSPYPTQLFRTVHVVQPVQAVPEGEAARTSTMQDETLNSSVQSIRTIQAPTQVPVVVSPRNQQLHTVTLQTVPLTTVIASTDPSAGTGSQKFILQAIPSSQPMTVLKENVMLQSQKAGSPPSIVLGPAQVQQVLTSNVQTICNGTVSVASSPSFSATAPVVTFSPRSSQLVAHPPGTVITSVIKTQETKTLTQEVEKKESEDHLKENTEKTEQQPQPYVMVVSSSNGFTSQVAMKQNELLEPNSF
Sequence of ELF4 (Q99607 whole entry): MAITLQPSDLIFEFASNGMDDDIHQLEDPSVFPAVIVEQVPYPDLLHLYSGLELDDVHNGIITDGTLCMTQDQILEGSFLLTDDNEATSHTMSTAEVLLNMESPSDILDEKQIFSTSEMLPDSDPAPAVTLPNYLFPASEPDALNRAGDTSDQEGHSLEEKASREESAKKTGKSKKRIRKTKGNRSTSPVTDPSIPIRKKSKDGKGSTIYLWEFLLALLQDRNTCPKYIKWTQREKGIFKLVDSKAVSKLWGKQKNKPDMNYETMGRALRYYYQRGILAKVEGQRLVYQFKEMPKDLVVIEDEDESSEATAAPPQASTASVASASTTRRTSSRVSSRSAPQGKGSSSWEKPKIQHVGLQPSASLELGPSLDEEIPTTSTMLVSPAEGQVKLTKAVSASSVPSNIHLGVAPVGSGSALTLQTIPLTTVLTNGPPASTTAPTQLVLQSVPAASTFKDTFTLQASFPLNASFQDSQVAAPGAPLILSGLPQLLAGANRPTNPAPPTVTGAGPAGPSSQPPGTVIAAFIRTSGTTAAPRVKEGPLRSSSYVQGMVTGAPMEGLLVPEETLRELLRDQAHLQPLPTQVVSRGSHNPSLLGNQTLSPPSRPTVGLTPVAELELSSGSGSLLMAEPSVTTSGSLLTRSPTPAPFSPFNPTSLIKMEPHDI
Sequence of CRX (O43186 whole entry): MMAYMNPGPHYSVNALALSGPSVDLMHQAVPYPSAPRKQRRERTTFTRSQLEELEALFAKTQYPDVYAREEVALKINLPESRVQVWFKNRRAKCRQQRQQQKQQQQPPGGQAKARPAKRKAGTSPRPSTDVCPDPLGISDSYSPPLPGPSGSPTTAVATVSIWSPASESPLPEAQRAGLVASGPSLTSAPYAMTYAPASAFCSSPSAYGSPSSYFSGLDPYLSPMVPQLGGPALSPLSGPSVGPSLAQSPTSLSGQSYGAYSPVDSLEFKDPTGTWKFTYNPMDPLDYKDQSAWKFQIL
Sequence of ETV1 (P50549 whole entry): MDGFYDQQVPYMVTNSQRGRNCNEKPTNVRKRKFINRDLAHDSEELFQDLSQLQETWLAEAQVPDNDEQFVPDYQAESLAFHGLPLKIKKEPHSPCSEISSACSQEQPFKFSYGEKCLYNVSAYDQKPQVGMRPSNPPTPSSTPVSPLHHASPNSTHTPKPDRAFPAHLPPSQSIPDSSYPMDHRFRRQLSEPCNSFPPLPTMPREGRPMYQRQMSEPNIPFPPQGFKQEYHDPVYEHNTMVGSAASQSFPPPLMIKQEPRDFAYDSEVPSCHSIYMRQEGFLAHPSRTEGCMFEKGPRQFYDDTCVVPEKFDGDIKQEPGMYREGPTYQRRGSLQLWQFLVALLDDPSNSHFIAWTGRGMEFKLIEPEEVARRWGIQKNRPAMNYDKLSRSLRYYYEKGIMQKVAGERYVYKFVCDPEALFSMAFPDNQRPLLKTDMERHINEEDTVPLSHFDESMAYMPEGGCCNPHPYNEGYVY
Sequence of SPIB (Q01892 whole entry): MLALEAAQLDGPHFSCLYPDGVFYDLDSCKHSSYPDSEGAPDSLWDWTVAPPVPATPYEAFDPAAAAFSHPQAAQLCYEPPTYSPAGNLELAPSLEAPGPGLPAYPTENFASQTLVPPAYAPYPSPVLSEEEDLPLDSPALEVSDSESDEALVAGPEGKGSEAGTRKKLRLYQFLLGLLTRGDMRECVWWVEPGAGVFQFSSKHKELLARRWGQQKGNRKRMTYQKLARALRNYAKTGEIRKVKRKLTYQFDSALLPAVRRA

AACGTT: the binding signal was 1.07 fold enrichment (6-mer frequency, TF over GST control) with FLI1; 1.15 fold enrichment (6-mer frequency, TF over GST control) with ELK1; 1.04 fold enrichment (6-mer frequency, TF over GST control) with GABPA; 1.15 fold enrichment (6-mer frequency, TF over GST control) with ERG; 1.14 fold enrichment (6-mer frequency, TF over GST control) with ELF1; 1.09 fold enrichment (6-mer frequency, TF over GST control) with EHF. Moreover, the binding signal with SPI1 was 1.06 fold enrichment (6-mer frequency, TF over GST control); with SPIB, 1.15 fold enrichment (6-mer frequency, TF over GST control); with ELK3, 1.28 fold enrichment (6-mer frequency, TF over GST control); with FEV it was 1.08 fold enrichment (6-mer frequency, TF over GST control); with ETV5, 1.07 fold enrichment (6-mer frequency, TF over GST control); in the test with HSF1, 1.32 fold enrichment (6-mer frequency, TF over GST control). Moreover, the binding signal was 1.23 fold enrichment (6-mer frequency, TF over GST control) with SPIC; 1.14 fold enrichment (6-mer frequency, TF over GST control) with ELF4; 1.02 fold enrichment (6-mer frequency, TF over GST control) with ELK4; 1.05 fold enrichment (6-mer frequency, TF over GST control) with ELF3; 1.02 fold enrichment (6-mer frequency, TF over GST control) with CRX; 1.1 fold enrichment (6-mer frequency, TF over GST control) with ETV1.
